In PubChem BioAssay:
Values joined by “and” are separate entries in the source; they are usually repeats but may differ in a detail not shown here. Identical values can stand only once. Active and inactive are the calls of the source.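 Rule for the calls, unless noted: active = compounds whose cell count with miR-34 switched on is under 0.7 times the count with it off; inactive = the rest.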 Where a SMILES comes first, the peptide text is derived from it. The star is where a group is joined. Cbz = O=C(OCc1ccccc1)*; CH2F = FC*

Experiments:
[1] = viability loss with induced miR-34 in A549 – imaging, A549 dox-inducible miR-34, nuclei and caspase counts, primary screen (AID 1347080); details: A549 miR-34 inducible, Hoechst nuclei count, 48 h
[2] = MELAS cybrid and Rieske KO viability enhancers – cell-based, MELAS cybrids, Rieske KO mouse fibroblasts, CellTiter-Glo, primary screen (AID 1508586;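 active = mean z-score across replicates of 1.96 or higher in either the MELAS or the Rieske mutant cell line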;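 note: z relative to plate mean and SD of compound and empty wells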); details: low glucose
[3] = stronger effect = lower value, cell number ratio, induced over uninduced
[4] = measured here: relative caspase fold change +Dox/-Dox
[5] = measured here: total cells with miR-34 induction, stronger effect = lower value
[6] = measured here: total cells without miR-34 induction
[7] = MELAS cybrid survival, CellTiter-Glo 48 h, stronger effect = higher value
[8] = Rieske KO mouse fibroblast survival, CellTiter-Glo 72 h
Note: test concentration not given here.

Row | SMILES | fold change [1, 3] | fold change [1, 4] | cell count [1, 5] | cell count [1, 6] | z-score [2, 7] | z-score [2, 8]
1 | CC1CNc2c(cccc2S(=O)(=O)N[C@@H](CCCN=C(N)N)C(=O)N2CCC(C)CC2C(=O)O)C1 (some centres not stated) | 0.97 (inactive) | 0.669 | 7750 | 7990 | -0.261 (inactive) | -0.0788
2 | CC1(C)S[C@@H]2C(NC(=O)C(N)c3ccccc3)C(=O)N2C1C(=O)O (some centres not stated) | 0.917 (inactive) | 0.571 | 8070 | 8800 | -0.241 (inactive) | -0.225
3 | COC(=O)CC(NC(=O)C(C)NC(=O)C(NC(=O)OCc1ccccc1)C(C)C)C(=O)CF (stereo not drawn) (Cbz-Val-Ala-Asp(OMe)-CH2F; configuration not given here) | 0.936 (inactive) | 0.758 | 8620 | 9210 | -0.172 (inactive) | -0.115
4 | CC(O)[C@H]1C(=O)N2C(C(=O)OCOC(=O)C(C)(C)C)=C(SC3CN(C4=NCCS4)C3)C(C)[C@@H]12 (some centres not stated) | 0.943 (inactive) | 0.543 | 8990 | 9530 | -0.198 (inactive) | -0.552
5 | CC(=O)O[C@]1(C(C)=O)CC[C@H]2[C@@H]3C[C@H](C)C4=CC(=O)C=C[C@]4(C)[C@@]3(F)[C@H](O)C[C@@]21C | 0.862 (inactive) | 1.9 | 5370 | 6240 | -0.0969 (inactive) | -0.184
6 | CC(C)CCNC(=O)C(CC(C)C)NC(=O)C1OC1C(=O)O (configuration not stated) | 0.919 (inactive) | 0.36 | 8670 | 9430 | -0.356 (inactive) | 0.0853
7 | Nc1nccc2c1ncn2C1C=C(CO)C(O)C1O (configuration not stated) | 0.968 (inactive) | 0.366 | 4640 | 4800 | -0.724 (inactive) | -1.41
8 | C#C[C@@]1(O)CC[C@H]2[C@@H]3CCc4cc(OC)ccc4[C@@H]3CC[C@@]21C | 0.921 (inactive) | 0.824 | 7730 | 8400 | -0.343 (inactive) | 0.814
9 | FC(F)(F)c1ccc(C=Cc2nc(COc3ccc(CCCCn4ccnn4)cc3)co2)cc1 | 0.766 (inactive) | 1.23 | 4190 | 5470 | -0.189 (inactive) | -0.508
10 | CCC(=O)O[C@@]1(C(=O)CCl)[C@@H](C)C[C@H]2[C@@H]3CCC4=CC(=O)C=C[C@]4(C)[C@]3(F)[C@H](O)C[C@@]21C | 0.838 (inactive) | 0.869 | 5560 | 6630 | -0.516 (inactive) | -0.656
11 | CN(C)C1C(=O)C(C(N)=O)=C(O)[C@@]2(O)C(=O)C3=C(O)c4c(O)ccc(Cl)c4C(O)[C@H]3C[C@@H]12 (some centres not stated) | 0.836 (inactive) | 1.66 | 6970 | 8340 | 3.28 (active) | 5.13
12 | C[C@@]12CCC3=C4CCC(=O)C=C4CC[C@H]3[C@@H]1CC[C@@]2(O)CC#N | 0.908 (inactive) | 0.868 | 7270 | 8010 | -0.385 (inactive) | 0.301
13 | Cc1[nH]c2ccccc2c1CCNC(=O)c1cccs1 | 0.913 (inactive) | 0.438 | 7830 | 8570 | -0.422 (inactive) | 0.75
14 | Nc1nc2c(ncn2C2OC(CO)C(O)C2O)c(=O)[nH]1 (configuration not stated) | 0.891 (inactive) | 0.755 | 8140 | 9140 | -0.357 (inactive) | -0.0165
15 | O=C(CSc1nc2c(c(=O)n1-c1ccccc1)SCC2)Nc1ccc(-c2ccccc2)cn1 | 0.945 (inactive) | 0.349 | 7310 | 7740 | -0.49 (inactive) | 0.404
16 | CC(C)CC(NC(=O)C(CCc1ccccc1)NC(=O)CN1CCOCC1)C(=O)NC(Cc1ccccc1)C(=O)NC(CC(C)C)C(=O)[C@@]1(C)CO1 (some centres not stated) | 0.898 (inactive) | 1.94 | 778 | 867 | -0.243 (inactive) | -3.69
17 | O=S(=O)(NCCNCC=Cc1ccc(Br)cc1)c1cccc2cnccc12 | 0.834 (inactive) | 0.904 | 8100 | 9710 | -0.305 (inactive) | 0.0221
18 | CC(CS)C(=O)N1CCCC1C(=O)O (configuration not stated) | 1.01 (inactive) | 0.525 | 8320 | 8250 | -0.2 (inactive) | -0.263
19 | COC1C[C@H]2CCC(C)[C@@](O)(O2)C(=O)C(=O)N2CCCC[C@H]2C(=O)OC(C(C)CC2CCC(OP(C)(C)=O)C(OC)C2)CC(=O)C(C)C=C(C)C(O)C(OC)C(=O)C(C)CC(C)C=CC=CC=C1C (some centres not stated) | 1.07 (inactive) | 0.835 | 4570 | 4270 | 0.709 (inactive) | 1.92
20 | C1=CCOCc2cc(ccc2OCCN2CCCC2)Nc2nccc(n2)-c2cccc(c2)COC1 | 0.848 (inactive) | 0.685 | 776 | 915 | 3.58 (active) | -5.03
21 | C=C1C(CO)C(O)CC1n1cnc2c(=O)[nH]c(N)nc21 (configuration not stated) | 1.01 (inactive) | 0.924 | 7270 | 7170 | -0.366 (inactive) | -0.0519
22 | CC(=O)O[C@@]1(C(C)=O)CC[C@H]2[C@@H]3C=C(Cl)C4=CC(=O)C5CC5[C@]4(C)[C@@H]3CC[C@@]21C (some centres not stated) | 0.94 (inactive) | 0.713 | 7720 | 8210 | -0.351 (inactive) | 0.528
23 | Nc1ncnc2c1ncn2C1OC(CO)C(O)C1O (configuration not stated) | 0.838 (inactive) and 0.824 (inactive) | 0.867 and 1.17 | 6490 and 8470 | 7740 and 10300 | -0.00177 (inactive) and -0.197 (inactive) | -2.04 and 0.972
24 | O=C(NCC(O)CO)c1ccncc1Nc1ccc(I)cc1F (configuration not stated) | 1.05 (inactive) | 0.75 | 3270 | 3120 | -0.688 (inactive) | -1.18
25 | C=CCc1ccc(O)c(-c2cc(CC=C)ccc2O)c1 | 0.923 (inactive) | 0.657 | 7490 | 8120 | 0.173 (inactive) | -0.0672
26 | NC1=N[C@@]2(c3cc(NC(=O)c4ccc(F)cn4)ccc3F)COC[C@@H]2CS1 | 0.902 (inactive) | 1.51 | 8500 | 9420 | -0.211 (inactive) | 0.113
27 | COc1cc2ncnc(Sc3nnc(C)s3)c2cc1OC | 0.954 (inactive) | 0.244 | 5380 | 5640 | 2.8 (active) | 1.21
